Measurements from PubChem BioAssay AID504832 (National Center for Advancing Translational Sciences (NCATS), 2011).
Hit rate of the full screen: of about 310,000 compounds, about 18,000 (5.8%) were called active. Not shown: some 22% with an inconclusive outcome. The sample as a whole holds a higher share of actives than the screen did. A number with no mark means an inactive call. Calls follow the shape of the dose curve; as a rule, active = well fitted inhibition curve with a large enough effect; inconclusive = small, poorly fitted or top-dose-only effect, or another doubt; inactive = no such curve, though single readings can be large or run the other way.

test: Primary qHTS for delayed death inhibitors of the malarial parasite plastid, 48 hour incubation; settings: P. falciparum luciferase growth in erythrocytes; series mostly up to 28.7 µM; activity change, negative = inhibition: at the top concentration
Text: The goal of this screen is to discover new antimalarial compounds that act by inhibiting the development of the apicoplast in the malarial parasite Plasmodium falciparum. The biochemical processes that make this organelle essential for erythrocytic stage parasites are not well understood. However, antibiotics such as azithromycin and tetracycline, which target the apicoplast translational machinery, have a potent antimalarial effect.
We have developed a cell-based assay that measures parasite growth based on the expression of an integrated copy of a firefly luciferase reporter. To detect small molecules that cause this "delayed death" phenotype, erythrocytes infected with the luciferase-expressing parasites were incubated with compounds for either one or two generations, corresponding to 48 and 96 hours, respectively. Compounds that inhibit parasite growth in the second generation, but not the first, should be enriched in antimalarials that target the apicoplast. Growth inhibition is detected by a decrease in luciferase activity.
Assay Provider: David Fidock and Eric Ekland, Columbia University
Keywords: NIH Roadmap, MLPCN, MLI, MLSMR, qHTS, NCGC, qHTS, malaria, luciferase, viability
Four microliters of culture medium (RPMI 1640 with 0.5% w/v Albumax (GIBCO), 24 mM sodium bicarbonate and 10 ug/mL gentamycin) were dispensed by a Multi-drop Combi into white solid 1536-well plates (Grenier) and 23 nL compound was added by a pin tool. Four microliters of infected erythrocytes (2% hematocrit, 0.1% parasitemia final concentration) in culture medium were dispensed and the plates incubated for 48 hours at 37 C in 5% CO2. Two microliters of luciferase detection reagent was added and luminescence was detected by a ViewLux (PerkinElmer) reader.
% is scaled to controls: 0 for no effect and ±100 for the full control effect; potency is read from the fitted curve at half-maximal effect.

In order of rising “activity change, negative = inhibition” value:
1. CCOc1ccccc1NS(=O)(=O)c1cc2c3c(c1)C(C)C(=O)N3CCC2 (stereo not given)  -22.7%
2. Cc1cc(C)n(CC(O)COc2ccc(C(C)(C)C)cc2)n1 (stereo not given)  -22.6%
3. COc1cc(NC(=O)CSc2ccc(-c3cccnc3)nn2)cc(OC)c1  -21.3%
4. COc1ccc(-c2noc(CCCC(=O)NC3CCCC3)n2)cc1OC  -19%
5. O=C(OCC(=O)N1CCc2ccccc21)c1ccc([N+](=O)[O-])cc1  -15.6%
6. COc1ccc2oc(C(=O)OCC(=O)N(CC(C)C)c3c(N)n(Cc4ccccc4)c(=O)[nH]c3=O)c(C)c2c1  -15.5%
7. CC1C(=O)Nc2ccccc2N1C(=O)c1c(F)cccc1F (stereo not given)  -12%
8. O=C(Nc1ccc(N2C(=O)c3cccc4cccc(c34)C2=O)cc1)c1ccc(N2CCCCC2)c([N+](=O)[O-])c1  -11.8%
9. CCn1cc(/C=C(\NC(=O)c2ccc(C)cc2)C(=O)NCCN2CCOCC2)c2ccccc21  -11.1%
10. O=C(NC1C2CC3CC(C2)CC1C3)c1ccc(N2CCNCC2)c([N+](=O)[O-])c1 (stereo not given)  -9.91%
11. OC(COc1ccc(Br)cc1)CN1CCCC1 (stereo not given)  -3.26%
12. O=C(O)CCn1c(Cc2ccccc2)nc2ccccc21  -1.94%
13. NC(=O)c1cc(-c2cccnc2)nc2ccc(Br)cc12  -1.12%
14. COc1ccccc1/C=N/N1CCN(Cc2ccccc2Cl)CC1  -0.519%
15. COc1ccccc1CN1CCN(C(=O)Cc2ccccc2)CC1  0.183%
16. O=C(CNC(=O)c1ccccc1)Oc1ccc([N+](=O)[O-])cc1  0.311%
17. Cc1ccc2c(c1)C1CN(C)CCC1N2C(=S)Nc1ccc(Cl)cc1Cl (stereo not given)  1.06%
18. CCOc1ccc(-c2noc(CCC(=O)NC3CCCC3)n2)cc1OC  1.54%
19. Cc1ccc2c(c1)C1CN(C)CCC1N2C(=S)Nc1ccc(OC(F)F)cc1 (stereo not given)  2.27%
20. CCCCn1c(N)c(N(CCOC)C(=O)c2sc3ccccc3c2Cl)c(=O)[nH]c1=O  4.94%
21. Cc1ccc(C)c(OCCC(=O)OCC(=O)N2CCN(c3ccccc3)CC2)c1  7.54%
22. O=[N+]([O-])c1ccc(NC(=S)N2CCN(c3ccccn3)CC2)cc1  7.82%
23. COc1ccc(N2CC(NS(=O)(=O)c3ccc4ccccc4c3)CC2=O)cc1 (stereo not given)  9.04%
24. O=C(N/N=C\c1cc2c(cc1Cl)OCO2)c1ccc(Br)s1  9.16%
25. Cc1cc(C)n(-c2cc(Oc3ccccc3)ncn2)n1  10.9%
26. Cc1cc(Oc2ccc(Cl)cc2)nc(SCC(=O)c2ccccc2)n1  11.4%
27. COc1cccc(C(=O)Nc2nnc(S(=O)(=O)N3CCCCC3)s2)c1  11.5%
28. Cc1ccc(S(=O)(=O)N(C)C)cc1NC(=O)C(C)OC(=O)c1ccc2ccccc2n1 (stereo not given)  14.4%
29. O=C(NCc1ccco1)c1ccc([N+](=O)[O-])cc1Cl  14.9%
30. O=C(CCNC(=O)c1ccc(Br)cc1)Nc1cccc(S(=O)(=O)N2CCCCC2)c1  17.9%
31. COc1cccc(-c2noc(C3CCCN(C(=O)c4ccc(F)cc4)C3)n2)c1 (stereo not given)  30.9%
32. Cn1c(-c2ccc(F)cc2)cc2onc(-c3ccccc3Cl)c2c1=O  33.5%
33. Cc1cc(C)n(-c2ccc(NC(=O)C3CCCCN3C(=O)c3cccs3)cc2)n1 (stereo not given)  34%
34. CC(C)c1ccc(-c2noc(C3CCCN(S(C)(=O)=O)C3)n2)cc1 (stereo not given)  37.3%
35. O=C(Nc1ccc([N+](=O)[O-])cc1)OCCc1ccccn1  40.9%
36. CC(C)NC(=O)COCc1cc(-c2ccc3c(c2)OCO3)on1  41.4%
37. COc1ccc(/C=C2\SC(=O)N(CCC(=O)NC3CCS(=O)(=O)C3)C2=O)cc1 (stereo not given)  106%
38. O=C(Nc1ccccn1)C1CCN(S(=O)(=O)c2ccc3c(c2)OCCO3)CC1  114%
39. COc1ccc(NC(=O)CSc2nc(SC)ns2)c(OC)c1  152%

In the case of `CC[C@@H]1Cc2cc(O)ccc2C2=C1c1ccc(O)cc1C[C@H]2CC`, the Potency is reported as 11.7 µM (active).
In the case of `CN(C)CC(O)COc1ccc(C(C)(C)c2ccc(OCC(O)CN(C)C)cc2)cc1` (stereo not given), the Potency is reported as 5.86 µM (active).
With `CC1=NC2(CCCc3c2no[n+]3[O-])N(O)C1(C)C` (stereo not given) the Potency was 7.38 µM (active).
In the case of `CC(=O)c1ccc(Oc2cc(C)nc(-n3nc(C)cc3C)n2)cc1`, the Potency is reported as 11.7 µM (active).
In the case of `COc1cc(-c2noc(C3CCCN(S(=O)(=O)c4cccc(Cl)c4)C3)n2)cc(OC)c1OC` (stereo not given), the Potency is reported as 13.1 µM (active).
With `Cc1ccc2c(c1)C1CN(C)CCC1N2S(=O)(=O)c1ccc(Oc2ccc([N+](=O)[O-])cc2)cc1` (stereo not given) the Potency was 8.28 µM (active).
For `COc1ccccc1CN1CCN(C(c2ccccc2)c2ccccc2)CC1`, the Potency was 13.1 µM (active).
With `O=C(NCc1ccco1)c1cc(-c2cccnc2)nc2ccc(Cl)cc12` the Potency was 10.4 µM (active).
With `O=C(Nc1cccc(C(F)(F)F)c1)c1ccc(N2CCNCC2)c([N+](=O)[O-])c1` the Potency was 2.62 µM (active).
For `Oc1c(Cl)cc(Cl)c(Cl)c1Cc1c(O)c(Cl)cc(Cl)c1Cl`, the Potency was 11.7 µM (active).

`COc1ccc(C(=O)CC(=O)C(=O)Nc2cc([N+](=O)[O-])ccc2OC)cc1` gave an activity change, negative = inhibition of -19.7% [at 0.00184 µM].
